SMILES strings stand for the structures. Values joined by “and” are separate entries in the source; they are usually repeats but may differ in a detail not shown here. Equal values may be shown once. Records with an inconclusive call do not appear. Entries that show only a call come without a potency. Values without a mark were called inactive. Active and inactive are the calls of the source. The call rests on the fitted dose curve; in most records, active means well fitted activation curve with a large enough effect in the repeat runs; inconclusive means weak or mixed curves; inactive means no such curve, though single readings can be large or run the other way.
Potency means the concentration at half of the fitted maximal effect.

The test in a line: qHTS assay for small molecules that induce genotoxicity in human embryonic kidney cells expressing luciferase-tagged ATAD5 (AID 651632). Further: nearly all actives have a fitted effect of over 15% in size. The following applies: HEK293T ATAD5-luciferase induction, 16 h; series mostly up to 83.3 µM; activation: at the top concentration. The source says:
U.S. Tox21 Program National Center for Advancing Translational Sciences [NCATS] NIH Chemical Genomics Center [NCGC] U.S. Environmental Protection Agency [EPA] National Institutes of Environmental Health Sciences [NIEHS] National Toxicology Program [NTP] U.S. Food and Drug Administration [FDA] Tox21 Assay Overview: As cancer cells divide rapidly and during every cell division they need to duplicate their genome by DNA replication. The failure to do so results in the cancer cell death. Based on this concept, many chemotherapeutic agents were developed but have limitations such as low efficacy and severe side effects etc. A new cell based assay was developed to find the compounds that effectively block DNA replication either by directly damaging DNA or by inhibiting other cellular mechanisms. Enhanced Level of Genome Instability Gene 1 (ELG1; human ATAD5) protein levels increase in response to various types of DNA damage. Using a luciferase reporter-gene tagged with ATAD5, a cell-based assay [developed by Kyungjae Myung, NHGRI, NIH] was used to measure the induction of ATAD5 in human embryonic kidney cells (HEK293T). So, increase in luciferase activity can be used to identify the compounds that cause genetic stress.
Tox21 Assay Protocol Summary: For genotoxicity screening, 2,000 cells in 5 uL/well were dispensed into white, solid-bottom 1536-well plates using a Multidrop Combi (Thermo Scientific) dispenser. Following transfer of 23 nL compound or DMSO vehicle by a pin tool, the plates were incubated 16 hr at 37C and 5% CO2. 5 ul Amplite (AAT Bioquest, Inc.) was then added to each plate and following 30 min incubation at room temperature, luciferase activity was quantified on a ViewLux CCD-based plate reader.
On the technique in general: In qHTS, concentration-response curves come from the screen itself.
Turning to `O=C1CCCCCN1`, the Potency result was “inactive”.
Consider `CC(C)CC(C)CC(O)CC(C)C` (stereo not given), for which the Potency entry is “inactive”.
The same measure, in the same setting: under `Cn1cnc2c1c(=O)[nH]c(=O)n2C` stands “inactive”.
As to `NC(=O)N1c2ccccc2C=Cc2ccccc21`, the Potency result is “inactive”.
On to `COc1cc(C=O)ccc1O`, for which the Potency result is “inactive”.
For the compound `C#C[C@]1(O)CC[C@H]2[C@@H]3CCc4cc(O)ccc4[C@H]3CC[C@@]21C`, the Potency result was “inactive”.
`CC(C)(C)CC(C)(C)c1ccc(O)c(-n2nc3ccccc3n2)c1`: the Potency result is “inactive”.
Turning to `CCCCCCCC(=O)OCC(O)CO` (stereo not given), the Potency result was “inactive”.
For the compound `O=C(O)Cc1cccc2ccccc12`, the Potency result is “inactive”.
`O=C1OC(c2ccc(O)cc2)(c2ccc(O)cc2)c2ccccc21`: the Potency result is “inactive”.
Consider `C/C=C/c1ccc(O)c(OC)c1`, for which the Potency entry was “inactive”.
On to `OC[C@@H](O)[C@@H](O)[C@H](O)[C@H](O)CO`, for which the Potency entry was “inactive”.
On to `O=C(O)CN(CC(=O)O)CC(=O)O`, for which the Potency result was “inactive”.
Same read-out and setting: under `CC(O)COc1ccccc1` (stereo not given) stands “inactive”; under `COC(=O)c1ccc(C=O)cc1`, “inactive”; under `COc1ccc(C(=O)c2ccccc2)c(O)c1`, “inactive”.
Regarding `CCn1cc(C(=O)O)c(=O)c2ccc(C)nc21`, the Potency entry is “inactive”.
As for `OCCCc1ccccc1`, the Potency result is “inactive”.
With `C[C@]12C[C@H](O)[C@H]3[C@@H](CCC4=CC(=O)CC[C@@]43C)[C@@H]1CC[C@@H]2C(=O)CO`, the Potency entry was “inactive”.
Regarding `COc1ccccc1O`, the Potency entry was “inactive”.
On the same count and under the same terms, under `NC(=O)N/N=C/c1ccc([N+](=O)[O-])o1` stands “inactive”; under `O=C(OCc1ccccc1)c1ccccc1`, “inactive”.
The same measure, in the same setting: under `COC(=O)c1ccc(O)cc1` stands “inactive”; under `COc1ccccc1NC(=O)CC(C)=O`, “inactive”.
In the case of `CCCCCCCCOc1ccc(C(=O)c2ccccc2)c(O)c1`, the Potency entry was “inactive”.
In the case of `C=C(C)OC(C)=O`, the Potency entry was “inactive”.
`Cc1ccc(O)c(-n2nc3ccccc3n2)c1`: the Potency was 9.44 µM (active) and 6.11 µM (active).
Still for that read-out and setting: as for `CCCCOCCOCCSC#N`, the entry is “inactive”.
On to `CC1=C(/C=C/C(C)=C/C=C/C(C)=C/C(=O)O)C(C)(C)CCC1`, for which the “activation” value is 6.25%.
With `CC(=O)/C=C/C1=C(C)CCCC1(C)C`, the Potency entry is “inactive”.
Turning to `Cc1cccc(C)c1O`, the Potency result was “inactive”.
The same measure, in the same setting: under `CCCCCCCCCCCCCCCCCC(=O)OCC(O)CO` (stereo not given) stands “inactive”.
For `CN/C(=C\[N+](=O)[O-])NCCSCc1ccc(CN(C)C)o1`, the Potency entry was “inactive”.
For the compound `C#C[C@]1(O)CC[C@H]2[C@@H]3CCC4=CC(=O)CC[C@@H]4[C@H]3CC[C@@]21CC`, the Potency entry is “inactive”.
For the compound `C=CCOC(=O)CC(C)C`, the Potency entry is “inactive”.
Take `CC(C)Cc1ccc(C(C)C(=O)O)cc1` (stereo not given): the Potency result was “inactive”.
As for `NC(=O)NO`, the Potency entry was “inactive”.
For `CCCCOCCOCCOC(C)=O`, the Potency result was “inactive”.
On the same count and under the same terms, under `C=C(C)C(N)=O` stands “inactive”; under `CO[C@H]1C=CO[C@@]2(C)Oc3c(C)c(O)c4c(O)c(c(/C=N/N5CCN(C)CC5)c(O)c4c3C2=O)NC(=O)/C(C)=C\C=C[C@H](C)[C@H](O)[C@@H](C)[C@@H](O)[C@@H](C)[C@H](OC(C)=O)[C@@H]1C`, “inactive”.

Values taken from PubChem BioAssay (Tox21).
